From PubChem BioAssay (EPA / NIEHS) come the findings set out here.

Structures are written as SMILES. Inconclusive results are not listed. The source made the active and inactive calls. Rule for the calls: active = hit-call score of the fitted dose curve at least 0.9, where 1 is the maximum; inconclusive = response in the unintended direction; inactive = score below 0.9.

Read-out in the assay: sulfotransferase (SULT2A), SULT2A1 (gene 6822)
Briefly: CLD_SULT2A_6hr: CellzDirect (CLD) Gene Expression Assay for sulfotransferase (SULT2A) at 6 hours (AID 2283669).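 Note: hits raise transcript level above the DMSO vehicle baseline.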 The protocol: CLD_6hr is a cell-based, multiplexed-readout assay that uses hepatocyte, a human liver primary cell, with measurements taken at 6 hours after chemical dosing in a 96-well plate.CLD_SULT2A_6hr is one of 16 assay component(s) measured or calculated from the CLD_6hr assay. It is designed to make measurements of mRNA induction, a form of inducible reporter, as detected with chemiluminescence signals by Quantitative Nuclease Protection Assay (qNPA) technology.Data from the assay component CLD_SULT2A_6hr was analyzed at the endpoint, CLD_SULT2A_6hr, in the positive analysis fitting direction relative to DMSO as the negative control and baseline of activity. Using a type of inducible reporter, gain-of-signal activity can be used to understand changes in the reporter gene as they relate to the gene SULT2A1. Furthermore, this assay endpoint can be referred to as a primary readout. To generalize the intended target to other relatable targets, this assay endpoint is annotated to the transferase intended target family, where subfamily is sulfotransferase.
Human hepatocyte cultures were treated daily for two consecutive days with fresh dosing solutions containing appropriate concentrations of the 320 ToxCast chemicals (chemical identities were blinded to CellzDirect and other ToxCast collaborators), vehicle control (0.2% DMSO), and positive control inducers as summarized in Table 1. Due to the large number of treatment groups and chemicals examined, the ToxCast chemicals were divided into two groups (spanning two independent cultures of hepatocytes from separate donor preparations (Hu778: ToxCast plates 1 and 2; Hu776: ToxCast plates 3 and 4). Each preparation of human hepatocyte cultures was treated with respective vehicle control, medium only control, set of six positive controls/reference chemicals for the five hepatic receptor pathways, and a subset of eight of the ToxCast chemicals (indoxacarb, pyrithiobac-sodium, norflurazon, cyhalofop-butyl, methomyl, thiram, acetochlor, and propiconazole). These replicate data, coupled with internal replicates designed within the blinded ToxCast chemical library, provided additional data to evaluate interindividual differences between hepatocyte preparations and their potential impact on chemical profiles.Cell morphology and integrity were evaluated using phase-contrast microscopy as an indicator of hepatocyte cell health (Tyson & Green, 1987). Cultures for each treatment group (i.e., media, vehicle [0.2% DMSO], positive control inducers [multiple concentrations], and the ToxCast chemicals [multiple concentrations]) were observed and cell morphology was assessed relative to vehicle control cultures at each harvest time point (0, 6, 24, or 48 h). […] Images were evaluated at the conclusion of the study to assess changes in cell integrity and account for the effects of chemical exposure on uncharacteristic changes in concentration-dependent gene expression profiles. The results from these determinations of apparent cytotoxicity were annotated (yes/no) alongside the corresponding qNPA data for reference.At the conclusion of each treatment period, hepatocyte cultures (96-well) were washed with 1 volume of HBSS, lysed by addition of 25 ul ArrayPlate lysis buffer (HTG, Tucson, AZ), and 70 ul/well of Denaturation Oil, denatured by incubation at 95C for 10 min, and frozen at approximately -70C until analysis by nuclease protection assay (qNPA) (Roberts et al., 2007). For qNPA analysis, cell lysates were thawed at 50C for approximately 30 min, qNPA probes were added, and samples were incubated at 95C for 10 min to begin the detection process by denaturing the target RNA, dissociating the duplexes and secondary structure hybridization. At the conclusion of the hybridization period, S1 nuclease reagent was added to each sample to digest all nonprotected nucleotides at 50C for 60-90 min. […]
For the compound `COc1cnc(OC)n2nc(NS(=O)(=O)c3c(OCC(F)F)cccc3C(F)(F)F)nc12`, the compound was called inactive.

Consider `CCCN(CCC)c1c([N+](=O)[O-])cc(S(N)(=O)=O)cc1[N+](=O)[O-]`, for which the call was inactive.

For the compound `N#Cc1cc(Br)c(O)c(Br)c1`, the outcome was inactive.

For `N#CC(CCc1ccc(Cl)cc1)(Cn1cncn1)c1ccccc1` (stereo not given), the compound was classed as inactive.

For the compound `C=CCC1=C(C)C(OC(=O)C2C(C=C(C)C)C2(C)C)CC1=O` (stereo not given), the result was inactive.

With `CC(C)C1(C)N=C(c2nc3ccccc3cc2C(=O)O)NC1=O` (stereo not given), the result was inactive.

Take `CO/C=C(/C(=O)OC)c1ccccc1Oc1cc(Oc2ccccc2C#N)ncn1`: the call was inactive.

As a reminder, the AC50 is the concentration at which the activity in the assay is half-maximal. Take `CCc1nn(C)c(C(=O)NCc2ccc(C(C)(C)C)cc2)c1Cl`: the half-maximal activity concentration (AC50) is 2.8 µM (active).

`CCCCNC(=O)OCC#CI`: the compound was classed as inactive.

As for `Cc1ccc(-c2c(Cl)nc(C#N)n2S(=O)(=O)N(C)C)cc1`, the half-maximal activity concentration (AC50) is 20 µM (active).

For the compound `N#Cc1nn(-c2c(Cl)cc(C(F)(F)F)cc2Cl)c(N)c1S(=O)C(F)(F)F` (stereo not given), the call was inactive.

Take `CC1=C(C(=O)Nc2ccccc2)SCCO1`: the call was inactive.

`CON(C)C(=O)Nc1ccc(Cl)c(Cl)c1`: the outcome was inactive.

As for `COC(=O)N(OC)c1ccccc1COc1ccn(-c2ccc(Cl)cc2)n1`, the compound was classed as inactive.

In the case of `CCOP(=S)(OCC)SCn1c(=O)oc2cc(Cl)ccc21`, the compound was classed as inactive.

`CCCC1COC(Cn2cncn2)(c2ccc(Cl)cc2Cl)O1` (stereo not given): the outcome was inactive.

Regarding `CC(C)Oc1cc(-n2nc(C(C)(C)C)oc2=O)c(Cl)cc1Cl`, the outcome was inactive.

As to `CCNc1nc(Cl)nc(NC(C)C)n1`, the result was inactive.

With `COC(=O)C(C)Oc1ccc(Oc2ccc(Cl)cc2Cl)cc1` (stereo not given), the compound was called inactive.

In the case of `CNC(=S)S`, the AC50 is 7.49 µM (active).

Regarding `COC(=O)C=C(C)OP(=O)(OC)OC`, the outcome was inactive.

Consider `COc1ccc(C(c2ccc(OC)cc2)C(Cl)(Cl)Cl)cc1`, for which the call was inactive.

Regarding `Cc1cc(Cl)ccc1OCC(=O)O`, the compound was classed as inactive.

For `CCOC(=O)C(Cl)Cc1cc(-n2nc(C)n(C(F)F)c2=O)c(F)cc1Cl` (stereo not given), the compound was called inactive.

For `C#CCOS(=O)OC1CCCCC1Oc1ccc(C(C)(C)C)cc1` (stereo not given), the compound was classed as inactive.

As to `O=C(O)COc1nc(Cl)c(Cl)cc1Cl`, the call was inactive.

Turning to `COc1nc(C)nc(NC(=O)NS(=O)(=O)c2ccccc2CCC(F)(F)F)n1`, the result was inactive.

Consider `COc1nc(C)nc(NC(=O)NS(=O)(=O)c2ccccc2Cl)n1`, for which the compound was classed as inactive.

Consider `CC1COC(Cn2cncn2)(c2ccc(Oc3ccc(Cl)cc3)cc2Cl)O1` (stereo not given), for which the AC50 was 20 µM (active).

`CCCCC(CC)COC(=O)c1ccccc1C(=O)OCC(CC)CCCC` (stereo not given): the outcome was inactive.

As to `COc1nc(NC(C)C)nc(NC(C)C)n1`, the outcome was inactive.

Consider `CC(C)(C)c1ccc(CSc2cnn(C(C)(C)C)c(=O)c2Cl)cc1`, for which the compound was called inactive.

With `CCOc1cc(Oc2ccc(C(F)(F)F)cc2Cl)ccc1[N+](=O)[O-]`, the call was inactive.

With `COP(=S)(OC)Oc1nc(Cl)c(Cl)cc1Cl`, the compound was called inactive.

Turning to `COP(N)(=O)SC` (stereo not given), the call was inactive.

For `OC(c1ccc(Cl)cc1)(c1cncnc1)c1ccccc1Cl` (stereo not given), the call was inactive.

With `C=CCC1=C(C)[C@@H](OC(=O)[C@@H]2[C@@H](C=C(C)C)C2(C)C)CC1=O`, the concentration at half-maximal activity (AC50) was 20 µM (active).

As to `CCCCOC(=O)c1ccccc1C(=O)OCCCC`, the call was inactive.

For the compound `Cc1c(F)c(F)c(COC(=O)C2C(/C=C(\Cl)C(F)(F)F)C2(C)C)c(F)c1F` (stereo not given), the call was inactive.

Regarding `CCOC(=O)CC(SP(=S)(OC)OC)C(=O)OCC` (stereo not given), the outcome was inactive.
